PubChem BioAssay (EPA / NIEHS)
Activity calls are given as the source filed them. Rule for the calls: active = hit-call score of the fitted dose curve at least 0.9, where 1 is the maximum; inactive = score below 0.9.

Key:
[1] = read-out: Macrophage colony-stimulating factor (MCSF), CSF1 (gene 1435); assay: BSK_hDFCGF_MCSF: BioMAP Diversity Plus: hDFCGF Assay for Macrophage colony-stimulating factor (MCSF) Biomarker Activity (AID 2283060); conditions: primary human foreskin fibroblasts; actives raise or lower the signal
Outline: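 ELISA read-out of M-CSF in human dermal foreskin fibroblast cultures, 24 h after chemical dosing; gain or loss of signal fitted bidirectionally relative to DMSO baseline.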

[2] = BSK_hDFCGF_SRB: Viability Assessment in the BioMAP Diversity Plus: hDFCGF Assay (AID 2283061); conditions: primary human foreskin fibroblasts;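 note: cells exposed to compound for 24 h before the read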
Outline: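 Primary human foreskin fibroblasts; 24 h post-dose; fixed 10% TCA, stained 0.1% SRB, A560 read; total protein as overt cytotoxicity measure; curves fit bidirectionally vs DMSO control.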

[3] = read-out: TIMP metallopeptidase inhibitor 1 (TIMP1), TIMP1 (gene 7076); assay: BSK_hDFCGF_TIMP1: BioMAP Diversity Plus: hDFCGF Assay for TIMP metallopeptidase inhibitor 1 (TIMP1) Biomarker Activity (AID 2283062); conditions: primary human foreskin fibroblasts; actives raise or lower the signal
Outline: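 ELISA readout of TIMP-1 from human dermal foreskin fibroblast cultures 24 h post-dosing. Curves were fitted in both directions against DMSO baseline, with SRB total-protein staining in parallel cultures as a cytotoxicity check.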

[4] = read-out: Monokine induced gamma interferon (MIG), CXCL9 (gene 4283); assay: BSK_hDFCGF_MIG: BioMAP Diversity Plus: hDFCGF Assay for Monokine induced gamma interferon (MIG) Biomarker Activity (AID 2283063); conditions: primary human foreskin fibroblasts; actives raise or lower the signal
Outline: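 Fibroblasts (human foreskin, primary) dosed, 24 h, MIG by ELISA; fit bidirectional vs DMSO.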

[5] = read-out: Matrix Metallopeptidase 1 (MMP1), MMP1 (gene 4312); assay: BSK_hDFCGF_MMP1: BioMAP Diversity Plus: hDFCGF Assay for Matrix Metallopeptidase 1 (MMP1) Biomarker Activity (AID 2283064); conditions: primary human foreskin fibroblasts; actives raise or lower the signal
Outline: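 MMP1 levels quantified by ELISA 24 h after dosing human dermal fibroblast cultures, with parallel SRB total-protein staining for overt cytotoxicity. Data fitted in both directions against DMSO baseline.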

[6] = read-out: Vascular cell adhesion molecule 1 (VCAM1), VCAM1 (gene 7412); assay: BSK_hDFCGF_VCAM1: BioMAP Diversity Plus: hDFCGF Assay for Vascular cell adhesion molecule 1 (VCAM1) Biomarker Activity (AID 2283065); conditions: primary human foreskin fibroblasts; actives raise or lower the signal
Outline: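 ELISA read-out of VCAM-1 on human skin fibroblasts, 24 h post-dose; gain or loss of signal fitted bidirectionally against DMSO baseline.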

[7] = read-out: Plasminogen activator inhibitor-1 (PAI1), SERPINE1 (gene 5054); assay: BSK_hDFCGF_PAI1: BioMAP Diversity Plus: hDFCGF Assay for Plasminogen activator inhibitor-1 (PAI1) Biomarker Activity (AID 2283066); conditions: primary human foreskin fibroblasts; actives raise or lower the signal
Outline: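 PAI-1 levels in human dermal foreskin fibroblasts were quantified by ELISA 24 h after dosing, with gain or loss analysed against DMSO. Overt cytotoxicity was checked by sulforhodamine B total-protein staining in parallel cultures.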

[8] = BSK_KF3CT_SRB: Viability Assessment in the BioMAP Diversity Plus: KF3CT Assay (AID 2283069); conditions: primary human keratinocytes with fibroblasts;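 note: read 24 h after compound addition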
Outline: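 Cytotoxicity was gauged by SRB staining (0.1% SRB, 10% TCA fixation, 560 nm) of parallel cultures at 24 h. The cells were primary human skin keratinocytes co-cultured with fibroblasts, and activity was fitted in both directions against DMSO.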

[9] = read-out: Interleukin-1 alpha (IL1a), IL1A (gene 3552); assay: BSK_KF3CT_IL1a: BioMAP Diversity Plus: KF3CT Assay for Interleukin-1 alpha (IL1a) Biomarker Activity (AID 2283070); conditions: primary human keratinocytes with fibroblasts; actives raise or lower the signal
Outline: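 IL-1a was detected by ELISA 24 h after chemical treatment of a co-culture of human skin keratinocytes and foreskin fibroblasts. Gain or loss of signal was fitted against the DMSO baseline.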

[10] = read-out: TIMP metallopeptidase inhibitor 2 (TIMP2), TIMP2 (gene 7077); assay: BSK_KF3CT_TIMP2: BioMAP Diversity Plus: KF3CT Assay for TIMP metallopeptidase inhibitor 2 (TIMP2) Biomarker Activity (AID 2283071); conditions: primary human keratinocytes with fibroblasts; actives raise or lower the signal
Outline: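 TIMP-2 measured by ELISA at 24 h in human keratinocyte/fibroblast primary co-cultures exposed to chemicals. Both increases and decreases were fitted against DMSO. Parallel cultures were stained with SRB for total protein as an overt-cytotoxicity check.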

[11] = read-out: Transforming growth factor beta 1 (TGFb1), TGFB1 (gene 7040); assay: BSK_KF3CT_TGFb1: BioMAP Diversity Plus: KF3CT Assay for Transforming growth factor beta 1 (TGFb1) Biomarker Activity (AID 2283072); conditions: primary human keratinocytes with fibroblasts; actives raise or lower the signal
Outline: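 ELISA quantifies TGF-b1 at 24 h post-dose in a primary human skin co-culture of keratinocytes and fibroblasts, with gain or loss judged against DMSO. Parallel SRB total-protein staining flags overt cytotoxicity.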

[12] = read-out: C-C motif chemokine 2 (Homo sapiens) (UniProt P13500); assay: BSK_KF3CT_MCP1: BioMAP Diversity Plus: KF3CT Assay for Monocyte Chemoattractant Protein 1 (MCP1/CCL2) Biomarker Activity (AID 2283073); conditions: primary human keratinocytes with fibroblasts; actives raise or lower the signal
Outline: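 KF3CT skin co-culture (keratinocytes/foreskin fibroblasts), 24 h post-dose; MCP-1 by ELISA; gain/loss of signal fit bidirectionally vs DMSO baseline.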

[13] = read-out: urokinase plasminogen activator (uPA), PLAU (gene 5328); assay: BSK_KF3CT_uPA: BioMAP Diversity Plus: KF3CT Assay for urokinase plasminogen activator (uPA) Biomarker Activity (AID 2283075); conditions: primary human keratinocytes with fibroblasts; actives raise or lower the signal
Outline: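 ELISA read-out of uPA 24 h after dosing human skin keratinocytes co-cultured with foreskin fibroblasts. Signal change fitted both ways relative to DMSO; sulforhodamine B on parallel cultures marks overt cytotoxicity.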

CD40, CD40 (gene 958) = assay: BSK_LPS_CD40: BioMAP Diversity Plus: LPS Assay for CD40 Biomarker Activity (AID 2283076); conditions: primary human HUVEC with PBMC; actives raise or lower the signal
Outline: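 ELISA readout of CD40 in HUVEC/PBMC co-culture (BSK_LPS system), 24 h post-dosing; bidirectional curve fit, DMSO baseline; parallel SRB total-protein staining for cytotoxicity.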

[14] = read-out: E-selectin (Homo sapiens) (UniProt P16581); assay: BSK_LPS_Eselectin: BioMAP Diversity Plus: LPS Assay for Eselectin Biomarker Activity (AID 2283077); conditions: primary human HUVEC with PBMC; actives raise or lower the signal
Outline: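 ELISA readout of E-selectin, 24 h post-dose, HUVEC + PBMC co-culture (LPS system). Gain or loss of signal vs DMSO baseline, bidirectional fit.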

[15] = read-out: Interleukin-8 (IL8), CXCL8 (gene 3576); assay: BSK_LPS_IL8: BioMAP Diversity Plus: LPS Assay for Interleukin-8 (IL8) Biomarker Activity (AID 2283078); conditions: primary human HUVEC with PBMC; actives raise or lower the signal
Outline: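 HUVEC + PBMC co-culture, LPS-activated; test chemicals dosed, IL-8 read by ELISA at 24 h. Bidirectional curve fit vs DMSO baseline (gain or loss of signal).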

[16] = read-out: Intercellular Adhesion Molecule 1 (ICAM1), ICAM1 (gene 3383); assay: BSK_KF3CT_ICAM1: BioMAP Diversity Plus: KF3CT Assay for Intercellular Adhesion Molecule 1 (ICAM1) Biomarker Activity (AID 2283067); conditions: primary human keratinocytes with fibroblasts; actives raise or lower the signal
Outline: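 ELISA readout of ICAM-1; KF3CT human skin co-culture (keratinocytes + foreskin fibroblasts), 24 h post-dose; gain/loss fit vs DMSO baseline.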

[17] = read-out: Matrix Metallopeptidase 9 (MMP9), MMP9 (gene 4318); assay: BSK_KF3CT_MMP9: BioMAP Diversity Plus: KF3CT Assay for Matrix Metallopeptidase 9 (MMP9) Biomarker Activity (AID 2283074); conditions: primary human keratinocytes with fibroblasts; actives raise or lower the signal;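 for AC50: MMP9 protein level quantified by ELISA in the co-culture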
Outline: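 MMP-9 quantified by ELISA after 24 h chemical treatment of primary human skin keratinocyte/fibroblast co-cultures; gain or loss fitted against DMSO, with parallel SRB staining (0.1% SRB, 560 nm) for overt cytotoxicity.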

[18] = read-out: Interferon-gamma inducible Protein 10 (IP10), CXCL10 (gene 3627); assay: BSK_KF3CT_IP10: BioMAP Diversity Plus: KF3CT Assay for Interferon-gamma inducible Protein 10 (IP10) Biomarker Activity (AID 2283068); conditions: primary human keratinocytes with fibroblasts; actives raise or lower the signal
Outline: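 Signal is secreted/surface IP-10 by ELISA in a human primary skin co-culture of keratinocytes and foreskin fibroblasts, taken 24 h post-dosing; DMSO served as negative control.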

Measured: AC50

E-selectin (Homo sapiens), sequence (P16581 whole entry, looked up): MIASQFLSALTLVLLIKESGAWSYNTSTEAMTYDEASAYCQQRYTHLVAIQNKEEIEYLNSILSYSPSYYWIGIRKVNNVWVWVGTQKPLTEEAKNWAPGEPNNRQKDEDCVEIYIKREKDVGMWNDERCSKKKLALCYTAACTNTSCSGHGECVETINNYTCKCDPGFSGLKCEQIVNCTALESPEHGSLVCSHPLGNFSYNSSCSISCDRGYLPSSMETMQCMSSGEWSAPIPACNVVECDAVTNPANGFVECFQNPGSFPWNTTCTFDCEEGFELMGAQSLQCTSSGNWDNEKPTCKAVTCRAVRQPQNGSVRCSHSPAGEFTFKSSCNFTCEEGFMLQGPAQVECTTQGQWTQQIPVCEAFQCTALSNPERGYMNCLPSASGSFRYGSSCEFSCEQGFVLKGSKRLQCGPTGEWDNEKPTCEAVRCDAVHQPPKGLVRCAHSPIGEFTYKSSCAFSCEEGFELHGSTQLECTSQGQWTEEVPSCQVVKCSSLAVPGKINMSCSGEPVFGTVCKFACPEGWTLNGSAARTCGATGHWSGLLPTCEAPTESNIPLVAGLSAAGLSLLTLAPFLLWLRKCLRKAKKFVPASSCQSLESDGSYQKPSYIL

Cc1ccc([N+](=O)[O-])cc1C
not listed: [16] | [17] | [18]
inactive: all other assays above

O=P(OCC(Br)CBr)(OCC(Br)CBr)OCC(Br)CBr (stereo unspecified)
active: [17] 21.1 µM
not listed: [14] | [18]
inactive: all other assays above

OCC1CO1 (stereo unspecified)
not listed: [7]
inactive: all other assays above
